The results in this text go back to ChEMBL document CHEMBL3988442, “University of Dundee, Small-Polar-MMV Screening Library” (2021).

For part of these data: Results with a measured potency or affinity are listed apart.

Holding throughout (set-up): scale not given: direction of the effect not stated beside the values
The target of assay [1] is Protein translocase subunit SecA (Escherichia coli (strain K12)) (UniProt P10408). Briefly: Assay to Identify E. coli SecA ATPase Inhibitors. Type of assay: functional. As to conditions: 30 µM.
In assay [2] the target is T1, Ubiquitin-activating enzyme e1, putative (Leishmania donovani (strain BPK282A1)) (UniProt E9BSI1).
T1 sequence (whole entry): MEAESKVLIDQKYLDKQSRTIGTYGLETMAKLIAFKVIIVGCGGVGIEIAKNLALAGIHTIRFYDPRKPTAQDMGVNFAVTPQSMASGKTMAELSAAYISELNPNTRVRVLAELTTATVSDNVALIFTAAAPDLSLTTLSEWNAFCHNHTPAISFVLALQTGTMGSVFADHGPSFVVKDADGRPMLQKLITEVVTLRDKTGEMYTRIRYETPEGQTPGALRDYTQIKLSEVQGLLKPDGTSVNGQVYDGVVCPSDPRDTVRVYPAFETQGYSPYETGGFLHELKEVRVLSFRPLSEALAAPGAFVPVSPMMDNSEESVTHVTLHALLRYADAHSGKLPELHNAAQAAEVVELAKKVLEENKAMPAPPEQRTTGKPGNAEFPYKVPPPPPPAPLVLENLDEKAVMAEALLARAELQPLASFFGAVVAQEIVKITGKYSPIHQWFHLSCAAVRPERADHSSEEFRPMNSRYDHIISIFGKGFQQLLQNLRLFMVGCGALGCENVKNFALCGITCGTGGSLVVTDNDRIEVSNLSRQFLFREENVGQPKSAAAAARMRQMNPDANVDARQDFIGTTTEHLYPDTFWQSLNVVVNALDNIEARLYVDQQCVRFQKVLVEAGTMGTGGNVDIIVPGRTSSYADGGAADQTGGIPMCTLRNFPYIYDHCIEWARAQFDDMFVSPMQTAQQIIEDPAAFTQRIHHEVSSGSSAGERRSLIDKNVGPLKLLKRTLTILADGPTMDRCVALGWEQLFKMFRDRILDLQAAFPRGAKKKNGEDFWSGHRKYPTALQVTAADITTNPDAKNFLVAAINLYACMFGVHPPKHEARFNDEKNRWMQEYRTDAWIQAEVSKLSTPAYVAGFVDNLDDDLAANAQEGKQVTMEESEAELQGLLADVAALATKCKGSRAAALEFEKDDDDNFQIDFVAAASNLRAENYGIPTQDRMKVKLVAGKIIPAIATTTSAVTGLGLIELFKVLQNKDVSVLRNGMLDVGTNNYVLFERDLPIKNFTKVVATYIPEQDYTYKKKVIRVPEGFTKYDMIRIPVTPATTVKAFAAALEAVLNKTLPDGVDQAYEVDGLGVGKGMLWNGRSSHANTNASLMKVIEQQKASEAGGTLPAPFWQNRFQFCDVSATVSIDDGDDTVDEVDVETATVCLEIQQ
In words: Leishmania donovani Ubiquitin Activating Enzyme (LdE1). Type of assay: functional. As to conditions: 30 µM.

The target in assay [3] is AMP-activated protein kinase, AMPK (Homo sapiens) (UniProt P54646+O43741+P54619+Q9UGJ0+Q9Y478+Q13131+Q9UGI9). Briefly: AMP-dependent Kinase enzyme assay. An in vitro enzyme assay that detects ADP turnover that is directly proportional to AMPK activity. This uses naive AMPK that is activated during the assay with MK-8722. The format is functional. As to conditions: 30 µM.

Assay [4] has as its target Sialic acid-binding Ig-like lectin 9 (Homo sapiens) (UniProt Q9Y336). In words: Hs-Siglec9 ALPHAscreen SOP 20170721. As to conditions: 10 µM. (Alpha assays give light when donor and acceptor beads are brought close together.)
The subject of the next assay is Trypanosoma cruzi. Briefly: Trypanosoma cruzi phosphomannomutase and mannose-1-phosphate guanylyltransferase assay. The format is functional. As to conditions: 10 µM.
For assay [5], the target named is T2, Arginase-2, mitochondrial (Homo sapiens) (UniProt P78540).
T2 sequence (whole entry): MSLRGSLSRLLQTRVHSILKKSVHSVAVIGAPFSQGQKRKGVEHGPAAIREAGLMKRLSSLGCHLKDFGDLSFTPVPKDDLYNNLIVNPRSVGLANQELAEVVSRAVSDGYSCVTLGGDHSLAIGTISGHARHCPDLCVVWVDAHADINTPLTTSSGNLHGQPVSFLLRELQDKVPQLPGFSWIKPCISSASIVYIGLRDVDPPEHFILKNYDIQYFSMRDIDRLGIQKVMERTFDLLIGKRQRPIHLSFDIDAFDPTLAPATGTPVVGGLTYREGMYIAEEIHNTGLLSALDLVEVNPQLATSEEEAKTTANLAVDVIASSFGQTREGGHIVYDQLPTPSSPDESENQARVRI
Briefly: in vitro enzyme assay to detect the production of urea directly proportional to the activity of Arginase II. Also: in the data most compounds retested in dose-response had high values. The format is functional. As to conditions: 33.3 µM.

In assay [6] the target is T3, Proteasome subunit beta (Trypanosoma cruzi) (UniProt O96673).
T3 sequence (whole entry): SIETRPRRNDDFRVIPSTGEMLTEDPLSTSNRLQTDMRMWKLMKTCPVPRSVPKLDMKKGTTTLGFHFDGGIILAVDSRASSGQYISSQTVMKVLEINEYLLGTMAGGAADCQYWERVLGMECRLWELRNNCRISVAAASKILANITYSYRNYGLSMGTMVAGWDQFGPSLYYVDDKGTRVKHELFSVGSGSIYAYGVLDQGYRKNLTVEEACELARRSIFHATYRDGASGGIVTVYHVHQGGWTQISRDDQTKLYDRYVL
In words: Trypanosoma cruzi proteasome chymotrypsin-like activity (TcProtChymo) assay. Also: in the data most compounds retested in dose-response had high values. Type of assay: functional. As to conditions: 9.37 µM.

The next assay is filed under the species Homo sapiens. In words: To identify inhibition of the IFN signalling (Jak-Stat) pathway via expression of an eGFP reporter gene under the control of an IFN-stimulated response element (ISRE) containing MxA promoter. As to conditions: 30 µM. Type of assay: functional. (In general: In a reporter assay the amount or activity of a reporter protein is the signal.)

Assay [7] concerns the target T4, Tyrosyl-tRNA synthetase, putative (Trypanosoma cruzi (strain CL Brener)) (UniProt Q4DSP6).
T4 sequence (whole entry): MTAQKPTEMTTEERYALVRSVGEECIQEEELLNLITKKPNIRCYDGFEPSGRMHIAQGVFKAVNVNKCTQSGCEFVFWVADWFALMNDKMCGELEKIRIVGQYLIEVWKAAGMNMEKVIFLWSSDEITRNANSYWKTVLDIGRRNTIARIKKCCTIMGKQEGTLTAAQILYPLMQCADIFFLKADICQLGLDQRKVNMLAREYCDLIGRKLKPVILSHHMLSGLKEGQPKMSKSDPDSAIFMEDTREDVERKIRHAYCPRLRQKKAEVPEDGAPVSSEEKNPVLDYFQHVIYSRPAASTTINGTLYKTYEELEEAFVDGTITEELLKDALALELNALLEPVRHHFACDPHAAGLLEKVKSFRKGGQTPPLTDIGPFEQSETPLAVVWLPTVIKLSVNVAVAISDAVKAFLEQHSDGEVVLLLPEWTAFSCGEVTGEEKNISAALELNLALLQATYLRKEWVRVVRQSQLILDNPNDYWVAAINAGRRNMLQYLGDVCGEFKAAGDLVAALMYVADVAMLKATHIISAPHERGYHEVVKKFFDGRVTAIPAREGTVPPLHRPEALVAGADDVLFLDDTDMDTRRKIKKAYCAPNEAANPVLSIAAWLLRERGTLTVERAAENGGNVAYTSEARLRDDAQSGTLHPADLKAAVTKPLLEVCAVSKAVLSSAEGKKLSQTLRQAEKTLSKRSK
Briefly: Trypanosoma cruzi tyrosyl tRNA synthetase (TcYRS) _High Tyrosine SOP. Also: in the data most compounds retested in dose-response had high values. As to conditions: 30 µM. Type of assay: functional.

Assay [8] has as its target T4, Tyrosyl-tRNA synthetase, putative (Trypanosoma cruzi (strain CL Brener)). In words: Trypanosoma cruzi tyrosyl tRNA synthetase (TcYRS) SOP. The format is functional. As to conditions: 30 µM.
Assay [9] addresses Chromo domain-containing protein 1 (Saccharomyces cerevisiae (strain ATCC 204508 / S288c) (Baker's yeast)) (UniProt P32657). In words: ScCHD-1 Enzyme Inhibition Assay. Also: in the data most compounds retested in dose-response had high values. The format is functional. As to conditions: 30 µM.

Chain of Chromo domain-containing protein 1 (Saccharomyces cerevisiae (strain ATCC 204508 / S288c) (Baker's yeast)) (P32657 whole entry, the tested form may be a part): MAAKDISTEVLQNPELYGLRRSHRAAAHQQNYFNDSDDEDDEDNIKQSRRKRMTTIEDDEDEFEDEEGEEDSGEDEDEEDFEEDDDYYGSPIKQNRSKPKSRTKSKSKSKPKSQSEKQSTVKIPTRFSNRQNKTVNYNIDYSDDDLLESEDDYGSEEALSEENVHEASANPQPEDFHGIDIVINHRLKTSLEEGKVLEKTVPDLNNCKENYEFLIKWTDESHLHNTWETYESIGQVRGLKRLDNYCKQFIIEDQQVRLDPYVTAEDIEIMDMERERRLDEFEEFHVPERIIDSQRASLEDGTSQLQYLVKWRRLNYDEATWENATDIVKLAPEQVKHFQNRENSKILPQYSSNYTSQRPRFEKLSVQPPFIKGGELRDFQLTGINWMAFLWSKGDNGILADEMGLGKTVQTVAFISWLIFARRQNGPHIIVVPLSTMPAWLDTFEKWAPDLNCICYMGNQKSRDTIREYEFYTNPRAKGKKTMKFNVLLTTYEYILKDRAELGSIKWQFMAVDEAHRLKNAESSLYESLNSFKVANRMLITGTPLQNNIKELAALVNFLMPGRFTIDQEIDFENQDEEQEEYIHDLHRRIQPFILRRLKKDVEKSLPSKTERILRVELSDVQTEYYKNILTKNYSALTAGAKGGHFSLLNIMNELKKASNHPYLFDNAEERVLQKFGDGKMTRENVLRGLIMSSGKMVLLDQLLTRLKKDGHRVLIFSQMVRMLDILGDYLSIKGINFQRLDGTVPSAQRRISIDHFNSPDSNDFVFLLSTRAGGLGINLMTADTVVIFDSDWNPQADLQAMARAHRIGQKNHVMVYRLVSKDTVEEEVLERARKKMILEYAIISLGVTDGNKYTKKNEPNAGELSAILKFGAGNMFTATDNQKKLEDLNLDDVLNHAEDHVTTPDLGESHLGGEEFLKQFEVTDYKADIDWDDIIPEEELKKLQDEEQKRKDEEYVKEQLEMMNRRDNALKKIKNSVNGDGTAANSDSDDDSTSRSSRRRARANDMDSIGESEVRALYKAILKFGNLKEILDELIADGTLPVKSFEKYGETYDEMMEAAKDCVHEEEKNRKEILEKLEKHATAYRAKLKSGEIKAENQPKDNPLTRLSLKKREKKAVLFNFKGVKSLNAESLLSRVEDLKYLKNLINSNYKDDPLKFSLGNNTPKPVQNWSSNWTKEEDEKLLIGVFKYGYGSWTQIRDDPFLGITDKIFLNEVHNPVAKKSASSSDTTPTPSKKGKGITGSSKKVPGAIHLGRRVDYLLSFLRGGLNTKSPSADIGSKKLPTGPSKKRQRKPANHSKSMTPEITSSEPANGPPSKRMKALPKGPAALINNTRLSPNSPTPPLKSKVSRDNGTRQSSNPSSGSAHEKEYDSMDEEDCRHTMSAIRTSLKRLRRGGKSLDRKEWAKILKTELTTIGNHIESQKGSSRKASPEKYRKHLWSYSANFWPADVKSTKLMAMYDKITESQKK
Chain of Sialic acid-binding Ig-like lectin 9 (Homo sapiens) (Q9Y336 whole entry): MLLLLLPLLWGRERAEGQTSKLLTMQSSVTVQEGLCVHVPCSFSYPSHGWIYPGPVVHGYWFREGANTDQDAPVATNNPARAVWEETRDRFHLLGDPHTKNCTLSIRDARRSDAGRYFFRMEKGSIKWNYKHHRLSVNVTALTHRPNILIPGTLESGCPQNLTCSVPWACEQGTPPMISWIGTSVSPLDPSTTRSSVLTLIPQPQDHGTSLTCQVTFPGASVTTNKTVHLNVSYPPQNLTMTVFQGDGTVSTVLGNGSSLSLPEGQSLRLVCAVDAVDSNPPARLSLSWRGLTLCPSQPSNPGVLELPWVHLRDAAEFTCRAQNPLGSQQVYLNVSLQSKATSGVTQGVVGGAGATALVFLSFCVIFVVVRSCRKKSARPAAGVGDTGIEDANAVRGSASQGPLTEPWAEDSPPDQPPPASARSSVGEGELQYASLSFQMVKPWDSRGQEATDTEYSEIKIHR
Chain of Protein translocase subunit SecA (Escherichia coli (strain K12)) (P10408 whole entry): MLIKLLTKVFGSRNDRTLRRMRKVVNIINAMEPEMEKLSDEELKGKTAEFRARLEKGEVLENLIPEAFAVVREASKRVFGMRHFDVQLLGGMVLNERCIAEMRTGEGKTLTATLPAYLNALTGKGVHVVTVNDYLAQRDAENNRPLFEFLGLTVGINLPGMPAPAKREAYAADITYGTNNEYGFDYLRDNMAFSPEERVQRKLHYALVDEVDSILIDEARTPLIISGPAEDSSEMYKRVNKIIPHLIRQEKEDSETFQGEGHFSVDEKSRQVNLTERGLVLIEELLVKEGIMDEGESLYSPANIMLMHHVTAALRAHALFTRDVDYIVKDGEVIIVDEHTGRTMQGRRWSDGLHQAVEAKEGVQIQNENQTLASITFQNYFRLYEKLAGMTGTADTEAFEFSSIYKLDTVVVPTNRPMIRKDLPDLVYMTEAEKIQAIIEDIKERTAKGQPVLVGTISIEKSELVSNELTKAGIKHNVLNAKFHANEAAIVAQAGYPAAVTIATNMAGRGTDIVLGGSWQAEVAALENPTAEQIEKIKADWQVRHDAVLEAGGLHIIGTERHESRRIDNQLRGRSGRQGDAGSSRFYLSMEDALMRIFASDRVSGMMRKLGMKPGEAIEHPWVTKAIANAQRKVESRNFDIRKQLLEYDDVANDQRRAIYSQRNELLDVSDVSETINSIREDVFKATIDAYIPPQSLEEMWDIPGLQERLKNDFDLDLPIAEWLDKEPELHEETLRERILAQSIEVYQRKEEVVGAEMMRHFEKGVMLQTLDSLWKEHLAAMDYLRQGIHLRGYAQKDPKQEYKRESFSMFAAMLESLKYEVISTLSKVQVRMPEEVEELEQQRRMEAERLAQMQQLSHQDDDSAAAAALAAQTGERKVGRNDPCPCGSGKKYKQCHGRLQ

Take `CCC(=O)N1CCC2(CC1)c1nc[nH]c1CCN2S(C)(=O)=O`: the Percent Effect in assay [1] was -5.57%; in assay [2] it was 12.5%; in assay [3], -6.81%; in [4] it was 9.02%; in the assay with Trypanosoma cruzi it was 4.18%; in [5], 23%. The Percent Effect was 11.8% in assay [6]; 13.6% in the assay filed under Homo sapiens; 5.26% in assay [7]; 10.3% in [8]; -5.69% in assay [9].
For `Fc1cccnc1OC[C@@]12CCO[C@@H]1CCN(CC1CCOCC1)C2`, the Percent Effect in [1] is -3.83%; in assay [2], 8.11%; in [3] it was -6.9%; in assay [4], 22.7%; in the assay with Trypanosoma cruzi, 4.01%; in assay [5], -0.744%. For the same compound, the Percent Effect in assay [6] is 14.3%; in the assay listed under Homo sapiens, 12.2%; in [7], 6.45%; in assay [8], 13.6%; in assay [9], -9.09%.
For `Cc1nn(C)c(C)c1C1CCCN1Cc1cccc(C(=O)N(C)C)c1` (centres undefined), the Percent Effect was -2.08% in assay [1]; 7.59% in assay [2]; -8.35% in [3]; 3.65% in assay [4]; 4.06% in the assay with Trypanosoma cruzi; 0.76% in assay [5]. The Percent Effect was 2.54% in assay [6]; -16.6% in the assay filed under Homo sapiens; 4.43% in [7]; 8.86% in assay [8]; 0.0198% in assay [9].
Consider `CN(C)CC1CN(Cc2csc(C3CCCC3)n2)CCO1` (centres undefined), for which the Percent Effect in [1] is -2.18%; in [2], 5.26%; in assay [3] it was -6.29%; in assay [4], 9.69%; in the assay with Trypanosoma cruzi, 6.63%; in assay [5], 0.36%. For the same compound, the Percent Effect is 7.02% in [6]; -33% in the assay listed under Homo sapiens; 8.37% in assay [7]; 16.1% in [8]; 4.62% in assay [9].
On to `COc1ccccc1CNC(=O)N1CCCC(c2nncn2C)C1` (centres undefined), for which the Percent Effect in [1] was -3.81%; in [2], 13.2%; in assay [3], -5.69%; in [4], 4.78%; in the assay on Trypanosoma cruzi it was 0.654%; in assay [5] it was 1.08%. Besides, the Percent Effect in assay [6] is 6.85%; in the assay listed under Homo sapiens, 5.9%; in assay [7], 7.39%; in [8], 23.5%; in assay [9], -3.47%.
`COCC1COCCC12CCN(CCc1ccccc1)CC2` (centres undefined): the Percent Effect in assay [1] was -4.75%; in assay [2], 2.7%; in assay [3], 0.285%; in assay [4], 0.939%; with Trypanosoma cruzi, 6.84%; in assay [5], -3.33%. Moreover, the Percent Effect in assay [6] came out at 16.5%; in the assay listed under Homo sapiens, 1.25%; in assay [7], 6.93%; in assay [8], 8.54%; in [9], 0.841%.
In the case of `CC(NC(=O)CSCC#N)c1ccccc1` (centres undefined), the Percent Effect was -1.5% in assay [1]; 28.9% in [2]; -6.37% in assay [3]; -7.6% in assay [4]; 5.51% in the assay on Trypanosoma cruzi; 0% in assay [5]. In addition, the Percent Effect in assay [6] is 15%; in the assay filed under Homo sapiens, 5.31%; in [7], 7.39%; in [8], 23.5%; in [9], -11.2%.
With `COc1cc(C(=O)NS(=O)(=O)c2cccc(C#N)c2)cc(Cl)c1OC`, the Percent Effect is -2.08% in assay [1]; -5.41% in [2]; 2.84% in [3]; 4.53% in assay [4]; 3.44% in the assay with Trypanosoma cruzi; 3.51% in assay [5]. The Percent Effect in assay [6] is 1.79%; in the assay filed under Homo sapiens, -7.05%; in assay [7], -6.93%; in assay [8] it was -1.22%; in [9] it was 6.51%.
Regarding `O=C(c1ccoc1)N1CCCn2cnc(COCC3CC3)c2C1`, the Percent Effect in [1] is -3.46%; in assay [2] it was 13.5%; in [3], 6.15%; in assay [4], -4.88%; in the assay with Trypanosoma cruzi, 1.07%; in [5], 9.24%. In addition, the Percent Effect in assay [6] was 22.1%; in the assay listed under Homo sapiens, 0.302%; in assay [7] it was 2.16%; in [8] it was 15.4%; in [9], -0.464%.
